Experimental data from PubChem BioAssay (NCATS).
Results filed as inconclusive are left out. Calls of active or inactive are those of the source. Calls come from the whole dose curve; as a rule, active = well fitted inhibition curve with a large enough effect; inconclusive = small, poorly fitted or top-dose-only effect; inactive = flat fitted curve, though single readings scatter.

How the values were obtained:
Assay in all cases: qHTS profiling for inhibitors of Plasmodium falciparum proliferation (AID 504749); note: nearly all actives have a fitted effect of over 60% in size
Conditions in all cases: P. falciparum in erythrocytes, SYBR Green DNA, 72 h; series mostly up to 28.7 µM
3D7 = test system: 3D7
Procedure, shortened: (§1)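 Fluorescence of SYBR Green-bound parasite DNA, read at 485/535 nm, served as the growth measure. Infected erythrocytes were cultured with compound 72 h; artemisinin (0.29 uM) and DMSO wells defined the normalization range.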

C2A = test system: C2A
Procedure, shortened: as §1

CP194 = test system: CP194
Procedure, shortened: as §1

CP201 = test system: CP201
Procedure, shortened: as §1

CP237 = test system: CP237
Procedure, shortened: as §1

CP250 = test system: CP250
Procedure, shortened: as §1

CP256 = test system: CP256
Procedure, shortened: as §1

CP269 = test system: CP269
Procedure, shortened: as §1

CP305 = test system: CP305
Procedure, shortened: as §1

CP315 = test system: CP315
Procedure, shortened: as §1

CP329 = test system: CP329
Procedure, shortened: as §1

DIV30 = test system: DIV30
Procedure, shortened: as §1

JCK = test system: JCK
Procedure, shortened: as §1

P94_40 = test system: P94_40
Procedure, shortened: as §1

PAD = test system: PAD
Procedure, shortened: as §1

PC15 = test system: PC15
Procedure, shortened: as §1

SC27B = test system: SC27B
Procedure, shortened: as §1

TAB109 = test system: TAB109
Procedure, shortened: as §1

TAB113 = test system: TAB113
Procedure, shortened: as §1

TAB165 = test system: TAB165
Procedure, shortened: as §1

Measured: Potency
Potency is the fitted concentration of half-maximal effect.

COc1cccc(OC)c1C(=O)NC1C(=O)N2C1SC(C)(C)C2C(=O)O (centres undefined)
inactive: all assays above

NC(=O)NC(CCC(=O)O)C(=O)O (centres undefined)
inactive: all assays above

CCCCCCCCCCCCCCCC(=O)OC[C@H](O)[C@H]1OC[C@@H](O)[C@@H]1O
not listed: TAB109
inactive: all other assays above

CC(O)C1CCC2C3CCC4CC(O)CCC4(C)C3CCC12C (centres undefined)
inactive: all assays above

C[C@H]1[C@@H](OC(=O)CCC(=O)O)OC2OC3(C)CC[C@H]4[C@H](C)CC[C@@H]1[C@@]24OO3 (some centres undefined)
active: 3D7 5 nM | C2A 3.2 nM | CP194 6 nM | CP201 12 nM | CP237 6.3 nM | CP250 4.5 nM | CP256 7.1 nM | CP269 4.8 nM | CP305 6 nM | CP315 12 nM | CP329 7.6 nM | DIV30 4.3 nM | P94_40 2.2 nM | PAD 5.6 nM | PC15 4.5 nM | SC27B 5 nM | TAB109 2.5 nM | TAB113 2 nM | TAB165 1.8 nM

C[C@@H]1C(SC2Cn3cnc[n+]3C2)=C(C(=O)[O-])N2C(=O)[C@H]([C@@H](C)O)[C@@H]12 (some centres undefined)
inactive: all assays above

CC1(C)OC[C@@H]2O[C@@]3(C(=O)O)OC(C)(C)O[C@@H]3[C@@H]2O1
inactive: all assays above

Cc1ccccc1N1C(=O)c2cc(N)ccc2N/C1=C\F
inactive: all assays above

O=C1NC(=O)C2C3C=CC(C3)C12 (centres undefined)
inactive: all assays above

CC(=O)N[C@H]1[C@H](O[C@@H]2c3ccc(c(Cl)c3)Oc3cc4cc(c3O[C@@H]3O[C@H](CO)[C@@H](O)[C@H](O)C3C)Oc3ccc(cc3Cl)C[C@H]3NC(=O)[C@@H](N)c5ccc(O)c(c5)Oc5cc(O)cc(c5)[C@H](NC3=O)C(=O)N[C@H]4C(=O)N[C@H]3C(=O)N[C@@H]2C(=O)N[C@@H](C(=O)O)c2cc(O)cc(O[C@H]4O[C@H](CO)[C@@H](O)C(O)[C@@H]4O)c2-c2cc3ccc2O)O[C@H](CO)[C@@H](O)[C@@H]1O (some centres undefined)
not listed: TAB109
inactive: all other assays above

OCC1O[C@H](O[C@H]2C(O)C(O)C(O)O[C@@H]2CO)C(O)C(O)C1O (some centres undefined)
inactive: all assays above

O=C1C(I)=CC(=C(c2cc(I)c(O)c(I)c2)c2ccccc2C(=O)O)C=C1I
inactive: all assays above

NC(=O)C1CC2(NC(=O)NC2=O)c2cc(F)ccc2O1 (centres undefined)
inactive: all assays above

O=[N+]([O-])O[C@H]1CO[C@H]2[C@@H]1OC[C@H]2O
inactive: all assays above

NC[C@@H]1O[C@H](OC2[C@@H](CO)O[C@@H](OC3[C@H](O)[C@H](N)C[C@H](N)[C@H]3OC3O[C@H](CO)[C@@H](O)[C@H](O)[C@@H]3N)[C@H]2O)C(N)[C@H](O)[C@@H]1O (some centres undefined)
inactive: all assays above

OCC1O[C@@H](O[C@@H]2C(CO)OC(O)C(O)C2O)C(O)C(O)C1O (some centres undefined)
inactive: all assays above

CCCCC(=O)OCC(=O)[C@]1(O)Cc2c(O)c3c(c(O)c2[C@H](OC2CC(NC(=O)C(F)(F)F)C(O)C(C)O2)C1)C(=O)c1c(OC)cccc1C3=O (some centres undefined)
active: 3D7 1580 nM | C2A 2000 nM | CP194 3010 nM | CP201 4780 nM | CP237 1580 nM | CP250 2510 nM | CP256 2000 nM | CP269 1690 nM | CP305 4780 nM | CP315 1690 nM | CP329 3790 nM | DIV30 1900 nM | P94_40 2000 nM | PAD 2240 nM | PC15 3550 nM | SC27B 2510 nM | TAB109 2000 nM | TAB113 2510 nM | TAB165 2240 nM

C[n+]1c2cc(N)ccc2cc2ccc(N)cc21
active: 3D7 398 nM | C2A 1000 nM | CP194 1200 nM | CP201 1690 nM | CP237 282 nM | CP250 1120 nM | CP256 1000 nM | CP269 953 nM | CP305 757 nM | CP315 2130 nM | CP329 1070 nM | DIV30 1690 nM | JCK 794 nM | P94_40 631 nM | PAD 1000 nM | PC15 178 nM | SC27B 1580 nM | TAB109 447 nM | TAB113 891 nM | TAB165 398 nM

CN1[C@@H]2CC[C@@H]1CC(OC(=O)[C@H](CO)c1ccccc1)C2 (some centres undefined)
active: JCK 15800 nM
not listed: PC15 | TAB113
inactive: all other assays above

CCCCCCCCCCCCCCCC(=O)OCC(COP(=O)(O)OCC[N+](C)(C)C)OC(=O)CCCCCCCCCCCCCCC (centres undefined)
inactive: all assays above

CC[C@@]1(O)C[C@H](O[C@H]2C[C@@H](N(C)C)[C@@H](O[C@H]3C[C@@H](O)[C@@H](O[C@H]4CCC(=O)[C@@H](C)O4)[C@@H](C)O3)[C@@H](C)O2)c2c(cc3c(c2O)C(=O)c2c(O)cccc2C3=O)[C@H]1C(=O)OC
active: 3D7 126 nM | C2A 178 nM | CP194 953 nM | CP201 1510 nM | CP237 35.5 nM | CP250 251 nM | CP256 282 nM | CP269 849 nM | CP305 601 nM | CP315 1350 nM | CP329 849 nM | DIV30 953 nM | JCK 126 nM | P94_40 158 nM | PAD 178 nM | PC15 158 nM | SC27B 316 nM | TAB109 224 nM | TAB113 199 nM | TAB165 141 nM
